A selection: hits, their analogues and other compounds. The true share with any hit is near 0.93%.
AGP1-GFP MLPCN – yeast TOR pathway AGP1-GFP modulation | S. cerevisiae AGP1-GFP multiplex flow cytometry, 3 h; GFP as percent of DMSO wells | GFP response vs DMSO, % at 10 µM | actives 0.02% (n = 320,000) | AID 2066;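 active means GFP response relative to DMSO above a set limit, near screen average plus 3 SD, cut at about 150% in these data; inconclusive means fewer than 70 cells counted for the yeast strain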;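 further: median GFP channel fluorescence of the gated AGP1 strain per well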
MEP2 TOR yeast – alters MEP2-GFP fluorescence in TOR pathway yeast screen; GFP response vs DMSO, % at 10 µM; actives 0.51% (n = 330,000); S. cerevisiae MEP2-GFP strain, flow cytometry GFP, 3 h; 100% = DMSO control level;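 active means GFP response versus DMSO above a set limit, roughly screen mean plus 3 SD, cut at about 180% in these data; inconclusive means fewer than 70 cells counted for a yeast strain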;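 further: median GFP fluorescence of the barcode-gated MEP2-GFP cells per well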
LAP4 TOR yeast – alters LAP4-GFP fluorescence in TOR pathway yeast screen; GFP response vs DMSO, % at 10 µM; AID 2023; actives 0.34% (n = 320,000); S. cerevisiae LAP4-GFP multiplex, flow cytometry GFP, 3 h; median GFP as percent of DMSO wells;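 active means GFP response vs DMSO above a set limit, about the screen mean plus 3 SD, cut at about 150% in these data; inconclusive means under 70 cell events counted for the yeast strain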
CIT2-GFP yeast – yeast TOR pathway CIT2-GFP modulation | S. cerevisiae CIT2-GFP strain, flow cytometry, 3 h; 100 means same as DMSO wells | GFP response vs DMSO, % at 10 µM | actives 0.065% (n = 320,000) | AID 2029;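 active means GFP response relative to DMSO above a set limit, near the screen mean plus 3 SD, cut at about 150% in these data; inconclusive means Fewer than 70 cells measured for a yeast strain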;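 further: ratio of well median GFP fluorescence to mean of DMSO wells on the plate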
RPL19A TOR yeast – yeast TOR pathway RPL19A-GFP modulation | actives 0.3% (n = 330,000) | S. cerevisiae RPL19A-GFP strain, flow cytometry, 3 h; active compounds read low | percent response vs DMSO, % at 10 µM | AID 2025;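 active means percent response vs DMSO below 50%; inconclusive means fewer than 70 events counted for the yeast strain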;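 further: median channel GFP fluorescence of the barcoded RPL19A-GFP strain; ratio of sample median GFP to plate DMSO average so 100% = DMSO; lower means less RPL19A-GFP as with rapamycin TOR inhibition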
* hit, by the source's call; [ ] = dose if it differs, or a comment.

For O=C(CSc1nnc(Cc2cc(=O)[nH]c(=O)[nH]2)n1-c1ccccc1)N1CCCCC1 the results were AGP1-GFP MLPCN 98, MEP2 TOR yeast 97, LAP4 TOR yeast 99, CIT2-GFP yeast 96 and RPL19A TOR yeast 95.
`O=C(Nc1cccc(OC(=O)c2cccnc2)c1)c1cccnc1` gave AGP1-GFP MLPCN 21, MEP2 TOR yeast 194*[may fluoresce violet], LAP4 TOR yeast 103, CIT2-GFP yeast inconclusive and RPL19A TOR yeast 59.
CC(=O)c1ccccc1NCC(=O)Nc1ccc(C)cc1 was read as AGP1-GFP MLPCN 118, MEP2 TOR yeast 299*, LAP4 TOR yeast 226*, CIT2-GFP yeast 217* and RPL19A TOR yeast 118.
For CSC(SC)=C(C#N)C(=O)c1ccccc1 the results were AGP1-GFP MLPCN 95, MEP2 TOR yeast 86, LAP4 TOR yeast 152*, CIT2-GFP yeast 70 and RPL19A TOR yeast 93.
`CCOC(=O)CC1C(=O)NCCN1S(=O)(=O)c1ccc(NC(C)=O)cc1` (stereo not drawn) gave AGP1-GFP MLPCN 112, MEP2 TOR yeast 111, LAP4 TOR yeast 103, CIT2-GFP yeast 150*[may fluoresce green] and RPL19A TOR yeast 92.
Screening CCOC(=O)C1CCN(C(=O)c2cc3c(=O)n4cccc(C)c4nc3s2)CC1 returned AGP1-GFP MLPCN inconclusive, MEP2 TOR yeast 200*[may fluoresce violet], LAP4 TOR yeast 76, CIT2-GFP yeast inconclusive and RPL19A TOR yeast 54.
`COc1ccc2oc(CS(=O)c3ccccc3)c(C(=O)O)c2c1` (stereo not drawn) gave AGP1-GFP MLPCN 99, MEP2 TOR yeast 109, LAP4 TOR yeast 92, CIT2-GFP yeast 104 and RPL19A TOR yeast 103.
Screening CCOc1ccc(NC(=O)C2CCCN(c3c(CC)c(C)nc4ncnn34)C2)cc1 (stereo not drawn) returned AGP1-GFP MLPCN 15, MEP2 TOR yeast 214*[may fluoresce violet], LAP4 TOR yeast 79, CIT2-GFP yeast inconclusive and RPL19A TOR yeast 51.
`COc1ccc(C(=O)COC(=O)c2sc(C)nc2C)cc1F` gave AGP1-GFP MLPCN 94, MEP2 TOR yeast 100, LAP4 TOR yeast 91, CIT2-GFP yeast 97 and RPL19A TOR yeast 91.
COC(=O)c1cc(C(=O)Nc2cccc(C)n2)cc([N+](=O)[O-])c1 was read as MEP2 TOR yeast 225*[may fluoresce violet], LAP4 TOR yeast 86, CIT2-GFP yeast inconclusive and RPL19A TOR yeast 50.
Screening O=[N+]([O-])c1cc2cccnc2c2ncccc12 returned AGP1-GFP MLPCN 104, MEP2 TOR yeast 102, LAP4 TOR yeast 109, CIT2-GFP yeast 102 and RPL19A TOR yeast 102.
Screening CC1(C)CNC(=O)CC(C)(C)N1 returned AGP1-GFP MLPCN 13, MEP2 TOR yeast 186*[may fluoresce violet], LAP4 TOR yeast 89, CIT2-GFP yeast inconclusive and RPL19A TOR yeast 91.
Screening COc1cccc2c1Oc1ncccc1N(C(=O)CCC(=O)NCc1ccc(C)cc1)C2 returned AGP1-GFP MLPCN 100, MEP2 TOR yeast 92, LAP4 TOR yeast 94, CIT2-GFP yeast 91 and RPL19A TOR yeast 93.
`O=C(NCCN1CCOCC1)c1c[nH]c2ccc(S(=O)(=O)N3CCOCC3)cc2c1=O` gave AGP1-GFP MLPCN 98, MEP2 TOR yeast 98, LAP4 TOR yeast 95, CIT2-GFP yeast 105 and RPL19A TOR yeast 101.
For O=C1C(CSCc2ccccc2)NC(=S)N1c1ccccc1 (stereo not drawn) the results were AGP1-GFP MLPCN 97, MEP2 TOR yeast 87, LAP4 TOR yeast 152*, CIT2-GFP yeast 91 and RPL19A TOR yeast 95.
Screening CC(=O)c1c(C)[nH]c(C(=O)NCc2ccccc2Cl)c1C returned AGP1-GFP MLPCN 91, MEP2 TOR yeast 94, LAP4 TOR yeast 81, CIT2-GFP yeast 76 and RPL19A TOR yeast 90.
For CN1CCN(c2ccc(S(=O)(=O)N3CCCCC3)cn2)CC1 the results were MEP2 TOR yeast 208*[may fluoresce violet], LAP4 TOR yeast 87, CIT2-GFP yeast inconclusive and RPL19A TOR yeast 56.
`CC1(C)CC(=O)c2sc(N3CCCCC3)nc2C1` gave AGP1-GFP MLPCN 53, MEP2 TOR yeast 218*[may fluoresce violet], LAP4 TOR yeast 101, CIT2-GFP yeast inconclusive and RPL19A TOR yeast 71.
O=C(Nc1nnc(-c2ccc3c(c2)CCCC3)o1)c1c(F)cccc1F was read as AGP1-GFP MLPCN 96, MEP2 TOR yeast 83, LAP4 TOR yeast 96, CIT2-GFP yeast 88 and RPL19A TOR yeast 90.
O=C(NCCc1ccccc1Cl)C1CCC(=O)N(CC2CCCCC2)C1 (stereo not drawn) was read as AGP1-GFP MLPCN 89, MEP2 TOR yeast 97, LAP4 TOR yeast 93, CIT2-GFP yeast 89 and RPL19A TOR yeast 94.
Screening CCOCCc1c(O)nc(SCCOc2ccc(C)c(C)c2)[nH]c1=O returned AGP1-GFP MLPCN 106, MEP2 TOR yeast 99, LAP4 TOR yeast 102, CIT2-GFP yeast 99 and RPL19A TOR yeast 102.
CN1/C(=C\C(=O)c2cccc(S(=O)(=O)N3CCCCC3)c2)C(C)(C)c2ccccc21 was read as AGP1-GFP MLPCN 109, MEP2 TOR yeast 157, LAP4 TOR yeast 121, CIT2-GFP yeast 162* and RPL19A TOR yeast 116.
For CCc1cc(=O)oc2c(CNCc3ccc(OC)cc3OC)c(O)c(Cl)cc12 the results were AGP1-GFP MLPCN 17, MEP2 TOR yeast 407*[may fluoresce violet], LAP4 TOR yeast 90, CIT2-GFP yeast inconclusive and RPL19A TOR yeast 69.
Screening CCC(C)(C)n1nnnc1C(c1ccccc1)N1CCc2ccccc2C1 (stereo not drawn) returned AGP1-GFP MLPCN 104, MEP2 TOR yeast 107, LAP4 TOR yeast 104, CIT2-GFP yeast 110 and RPL19A TOR yeast 102.
CC(=O)N1CCN(c2ccc(Nc3ncnc4c3oc3ccccc34)cc2)CC1 was read as MEP2 TOR yeast 427*[may fluoresce violet], LAP4 TOR yeast 91, CIT2-GFP yeast inconclusive and RPL19A TOR yeast 22*[may fluoresce violet].
C/C(=N\NC(=O)c1ccc(Cl)c(Cl)c1)c1ccccn1 was read as AGP1-GFP MLPCN 109, MEP2 TOR yeast 133, LAP4 TOR yeast 285*, CIT2-GFP yeast 109 and RPL19A TOR yeast 137.
For Cc1cc(Br)ccc1S(=O)(=O)NCc1ccccc1 the results were AGP1-GFP MLPCN 92, MEP2 TOR yeast 106, LAP4 TOR yeast 94, CIT2-GFP yeast 92 and RPL19A TOR yeast 98.
Screening Cc1ccc2nc3c(cc(C#N)c(=N)n3Cc3cccnc3)c(=O)n2c1 returned AGP1-GFP MLPCN 84, MEP2 TOR yeast 126, LAP4 TOR yeast 92, CIT2-GFP yeast 88 and RPL19A TOR yeast 72.
For CCN(CC(=O)Nc1c(F)cccc1F)C(=O)C1CC(=O)N(CCc2ccccc2)C1 (stereo not drawn) the results were AGP1-GFP MLPCN 106, MEP2 TOR yeast 101, LAP4 TOR yeast 102, CIT2-GFP yeast 110 and RPL19A TOR yeast 100.
Screening COc1cccc(C(=O)C(C#N)=C(SC)SC)c1 returned AGP1-GFP MLPCN 96, MEP2 TOR yeast 93, LAP4 TOR yeast 171*, CIT2-GFP yeast 71 and RPL19A TOR yeast 95.
`CC(C)(Oc1ccc(Cl)cc1)C(=O)NCc1ccc(S(N)(=O)=O)cc1` gave AGP1-GFP MLPCN 16, MEP2 TOR yeast 244*[may fluoresce violet], LAP4 TOR yeast 68, CIT2-GFP yeast inconclusive and RPL19A TOR yeast 52.

Source: PubChem
